The text below walks through data of PubChem BioAssay (Tox21).

Inconclusive results are not listed. Activity calls are given as the source filed them. The call rests on the fitted dose curve; in most records, active means well fitted inhibition curve with a large enough effect in the signal ratio in the repeat runs (not every such curve was filed as active); inconclusive means weak or mixed curves, or effect the other way; inactive means no such curve, though single readings can be large or run the other way; the % refers to the signal ratio.

Bile acid receptor (Homo sapiens), sequence (Q96RI1 whole entry, looked up): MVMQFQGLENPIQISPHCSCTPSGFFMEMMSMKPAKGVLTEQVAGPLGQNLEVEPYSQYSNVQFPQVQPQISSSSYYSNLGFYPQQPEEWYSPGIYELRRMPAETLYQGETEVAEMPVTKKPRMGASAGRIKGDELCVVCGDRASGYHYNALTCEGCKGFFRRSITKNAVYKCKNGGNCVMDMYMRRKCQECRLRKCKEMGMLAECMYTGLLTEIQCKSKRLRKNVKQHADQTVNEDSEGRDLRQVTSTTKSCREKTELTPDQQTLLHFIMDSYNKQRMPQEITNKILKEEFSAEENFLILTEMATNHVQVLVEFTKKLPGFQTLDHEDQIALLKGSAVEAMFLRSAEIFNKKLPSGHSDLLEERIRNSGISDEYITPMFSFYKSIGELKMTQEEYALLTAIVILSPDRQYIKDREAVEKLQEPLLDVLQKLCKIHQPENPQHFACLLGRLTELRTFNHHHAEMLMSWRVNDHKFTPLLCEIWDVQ

The experiment has as its target Bile acid receptor (Homo sapiens) (UniProt Q96RI1). As to the kind of experiment: qHTS assay to identify small molecule antagonists of the farnesoid-X-receptor (FXR) signaling pathway (AID 743217). To be noted: HEK293T FXR-UAS-bla, beta-lactamase ratio, CDCA-stimulated, 16 h; series mostly up to 62.6 µM. The source says: U.S. Tox21 Program National Center for Advancing Translational Sciences [NCATS] NIH Chemical Genomics Center [NCGC] U.S. Environmental Protection Agency [EPA] National Institutes of Environmental Health Sciences [NIEHS] National Toxicology Program [NTP] U.S. Food and Drug Administration [FDA] Tox21 Assay Overview: The farnesoid-X-receptor (FXR), a nuclear hormone receptor, is highly expressed in liver, intestine, kidney and adrenal cortex. Natural ligands of FXR are the bile acids (Cholic acid, Chenodeoxy cholic acid etc). FXR is an important regulator of diverse metabolic pathways, including the bile acid homeostasis, lipid and glucose metabolisms. FXR regulates the expression of target genes by binding either as a monomer or as a heterodimer with the retinoid X receptor (RXR). Numerous studies have reported that FXR exerts protective function during cholestasis, diabetes, liver regeneration, and cancer. To identify compounds that inhibit FXR signaling, GeneBLAzer FXR-UAS-bla HEK 293T cell line (Invitrogen, Carlsbad, CA) containing a beta-lactamase reporter gene under the control of a UAS response element was used to screen the Tox21 10K compound library.
Tox21 Assay Protocol Summary: FXR-bla cells were dispensed at 5000 cells/5uL/well in 1536-well black wall/clear bottom plates using a Multidrop Combi (Thermo Fisher Scientific, Waltham, MA) dispenser. After the assay plates were incubated at 37C and 5% CO2 for 5 h, 23 nL of compounds dissolved in DMSO, positive controls or DMSO only was transferred to the assay plate by a Pintool station (Kalypsys, San Diego, CA), followed by addition of 1 uL Chenodeoxycholic acid (50 uM, final concentration in the wells). The assay plates were incubated at 37C for 16 h. After 1 uL of LiveBLAzerTM B/G FRET substrate was added using a Bioraptr Flying Reagent Dispenser (FRD) workstation (Beckman Coulter, Indianapolis, IN), the plates were incubated at room temperature for 2 h, and fluorescence intensity was measured by an Envision plate reader (PerkinElmer, Shelton, CT).
Take `CCCCC(CC)(CO)CO`: the outcome was inactive.
As to `CCOC(=O)CC(=O)c1cc(F)c(Cl)nc1Cl`, the outcome was inactive.
For `O=CNc1ccccc1`, the result was inactive.
In the case of `Cc1ncsc1CCO`, the outcome was inactive.
`CC(C)(C)C1CCCCC1O` (stereo not given): the result was inactive.
Take `Cc1ccccn1`: the result was inactive.
Turning to `CCCCOc1cc(C(=O)OCCN(CC)CC)ccc1N`, the result was inactive.
Consider `CC(=O)OC/C=C/c1ccccc1`, for which the result was inactive.
Take `CC(C(=O)O)c1ccc(C(=O)c2ccccc2)s1` (stereo not given): the outcome was inactive.
On to `COc1ccc(OC)c(OC)c1`, for which the result was inactive.
Consider `CC1=CC(=O)/C(=C(/C)O)C(=O)O1`, for which the outcome was inactive.
For the molecule `CCOC(=O)C1=NN(c2ccccc2)C(=O)C1`, the result was inactive.
With `C#CCOC(=O)[C@@H](C)Oc1ccc(Oc2ncc(Cl)cc2F)cc1`, the outcome was inactive.
Turning to `CC(=O)O[C@H]1C[C@@H]2CC[C@@H]3[C@H](CC[C@@]4(C)[C@H]3C[C@H]([N+]3(C)CCCCC3)[C@@H]4OC(C)=O)[C@@]2(C)C[C@@H]1N1CCCCC1`, the outcome was inactive.
The value for `CN1CCN(C2=Nc3cc(Cl)ccc3Nc3ccccc32)CC1` was “inactive”; that for `O=C(O)C(c1ccc(Cl)cc1)c1ccc(Cl)cc1` was “inactive”.
On to `CCCCCCCCCCCCCCCC(=O)OC/C=C(C)/C=C/C=C(C)/C=C/C1=C(C)CCCC1(C)C`, for which the result was inactive.
Regarding `O=C(O)Cn1c(C(=O)Nc2nc(-c3ccccc3Cl)cs2)cc2ccccc21`, the outcome was inactive.
As to `O=c1[nH]cnc2ccccc12`, the result was inactive.
As for `O=C1c2cccc(O)c2C(=O)c2c(O)cc(CO)cc21`, the result was inactive.
With `CCOc1ccc2[nH]cc(C(=O)NCc3ccccc3)c(=O)c2n1`, the result was inactive.
With `CC(C)=CCCC(C)CC=O` (stereo not given), the result was inactive.
With `COc1cc(C(C)(C)C)c(O)c(C(C)(C)C)c1`, the result was inactive.
Consider `CCCCCCCCCO`, for which the outcome was inactive.
The value for `CN(C)CC[C@@H](c1ccc(Br)cc1)c1ccccn1` was “inactive”; that for `O=C(O)[C@@H]1[C@H]2C[C@H]3c4[nH]c5ccccc5c4CCN3C[C@@H]2CC[C@@H]1O` was “inactive”.
In the case of `N#CCc1cccc(C(F)(F)F)c1`, the result was inactive.
With `FC(F)(F)C(F)(F)C(F)(F)C(F)(F)C(F)(F)C(F)(F)CCI`, the outcome was inactive.
With `CCCCc1cc2ccccc2c(OCCN(C)C)n1`, the outcome was inactive.
Take `C[C@@H](C1=C(CCN(C)C)Cc2ccccc21)c1ccccn1`: the result was inactive.
The value for `Cn1sccc1=O` was “inactive”.
In the case of `CC1CCc2cc(F)cc3c(=O)c(C(=O)O)cn1c23` (stereo not given), the outcome was inactive.
Take `Cc1cc(NC(=O)C(=O)O)cc(C)c1Oc1ccc(O)c2c1CCC2`: the outcome was inactive.
As for `CC(C)CCCC(C)CCO` (stereo not given), the result was inactive.
Regarding `CN1CCC(OC(c2ccccc2)c2ccccc2)CC1`, the outcome was inactive.
As to `Cc1cc(CC(=O)O)c(C)n1-c1ccc(Cl)cc1`, the result was inactive.
In the case of `CC1(C)CCC(C)(C)c2cc(NC(=O)c3ccc(C(=O)O)cc3)ccc21` it was “inactive”; in that of `O=C(O)Cc1sc(-c2ccccc2)nc1-c1ccc(Cl)cc1`, “inactive”.
As to `OCC1CC2CC1C1CCC(CO)C21` (stereo not given), the result was inactive.
`O=[N+]([O-])c1cc[n+]([O-])cc1`: the result was inactive.
